The structures appear in SMILES notation. Values joined by “and” are separate entries in the source; they are usually repeats but may differ in a detail not shown here. Identical values can stand only once. Compounds without any hit were thinned out: in the full panel of roughly 83,000, 20% have a hit.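 Method: cells in 96-well plates; compound added at one concentration; 48 h incubation; percent growth measured; values under 10 scored active.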 Values without a mark were called inactive. Active and inactive are the calls of the source.

The assay relates to MDA-MB-468 breast. Put plainly: NCI-60 one-dose screen, 48 h (100 = growth as untreated, 0 = no growth, -100 = all killed). To be noted: 10 µM unless noted.
Turning to `c1ccc2c(c1)Oc1ccccc1C2C1c2ccccc2Oc2ccccc21`, the growth is 107%.
Consider `CCOc1ccc2cc(-c3nn(CC4CCN(C)CC4)c4ncnc(N)c34)ccc2c1`, for which the growth is 85.6% and 42%.
`CN1CCN(c2nc(Nc3ccc(O)cc3)nc3ccccc23)CC1`: the growth was 75.2%.
As for `CNC(=O)c1ccccc1Oc1nc(Nc2cc(OC)c(OC)c(OC)c2)ncc1Br`, the growth was 49.6%.
Regarding `COc1ccc(Cn2cc3c(c2-c2ccc(OC)cc2)CCc2cnoc2-3)cc1`, the growth is -7.25% (active).
In the case of `CCCCOc1ccc(C(C)(C)c2ccc(OCCCC)cc2)cc1`, the growth was 132%.
As to `COc1cc(OC)c(C(=O)/C=C/c2cccc(C(F)(F)F)c2)c(OC)c1`, the growth is -9.39% (active).
With `COC(=O)CCCCCCCCC1(C)C=CC(C(C)O)=CC1` (centres undefined), the growth is 107%.
Next, `c1ccc2cc(C[n+]3ccn(CCCCCCCCCCn4cc[n+](Cc5ccc6ccccc6c5)c4)c3)ccc2c1`: -28.3% (active).

The record behind these values is PubChem BioAssay (NCI).
